In PubChem BioAssay (NCI):
Values joined by “and” are separate entries in the source; they are usually repeats but may differ in a detail not shown here. Equal entries are not always repeated. About 83,000 compounds went through this panel and 20% of them were active in at least one assay; those are over-represented in the sample as a whole.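 Step 1: grow cells in 96-well plates. Step 2: add test compound at a single concentration. Step 3: incubate 48 h. Step 4: record percent growth.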 Active and inactive are the calls of the source. Rule for the calls: active = growth percent below 10; inactive = the rest.

How the values were obtained:
Assay in all cases: NCI-60 one-dose screen, 48 h (100 = growth as untreated, 0 = no growth, -100 = all killed)
Settings in all cases: 10 µM unless noted
SK-MEL-2 melanoma = system: SK-MEL-2 melanoma
EKVX NSCLC = system: EKVX NSCLC
SN12C renal = system: SN12C renal
UO-31 renal = system: UO-31 renal
TK-10 renal = system: TK-10 renal
ACHN renal = system: ACHN renal
CAKI-1 renal = system: CAKI-1 renal
A498 renal = system: A498 renal
CCRF-CEM leukemia = system: CCRF-CEM leukemia
MOLT-4 leukemia = system: MOLT-4 leukemia

| SMILES | growth (SK-MEL-2 melanoma) | growth (EKVX NSCLC) | growth (SN12C renal) | growth (UO-31 renal) | growth (TK-10 renal) | growth (ACHN renal) | growth (CAKI-1 renal) | growth (A498 renal) | growth (CCRF-CEM leukemia) | growth (MOLT-4 leukemia) |
| --- | --- | --- | --- | --- | --- | --- | --- | --- | --- | --- |
| CCOC(=O)c1ccc(NC(=S)NC(=O)c2ccc(NC(=O)C(C)C)cc2OC)cc1 | 48.5% (inactive) | 36.1% (inactive) | 73.8% (inactive) | 51.7% (inactive) | 85.7% (inactive) | 64.6% (inactive) | 53.7% (inactive) | 86.7% (inactive) | 9.79% (active) | -60.3% (active) |
| COc1cc(CNC(=O)C[C@H](C)CCC=C(C)C)ccc1OCc1cn(-c2ccc(Cl)cc2Cl)nn1 | 71.7% (inactive) | 81.1% (inactive) | 64.8% (inactive) | 60.5% (inactive) | 68.7% (inactive) | 61.1% (inactive) | 31.8% (inactive) | 59% (inactive) | 116% (inactive) | 84% (inactive) |
| COc1ccc(C(=O)NNC(=O)CSc2nc3sc4c(c3c(=O)n2-c2ccc(Cl)cc2)CCCC4)cc1 | 92.2% (inactive) | 55.1% (inactive) | 29.5% (inactive) | 65.1% (inactive) | 143% (inactive) | 85.7% (inactive) | 74% (inactive) | 124% (inactive) | 70.4% (inactive) | 63.7% (inactive) |
| O=C(Nc1ccc(Br)cc1)Nc1ccc(-c2ccc3c(c2)NC(=O)/C3=C\c2ccc[nH]2)cc1 | 36.7% (inactive) | 42.3% (inactive) | 52.5% (inactive) | 20.6% (inactive) | 52.3% (inactive) | 30% (inactive) | 31.1% (inactive) | 105% (inactive) | 25.3% (inactive) | 35.6% (inactive) |
| COc1ccc2[nH]c(O)c(N=NC(=O)c3ccc4nc(-c5ccc(Cl)cc5)[nH]c4c3)c2c1 | 109% (inactive) | 90.1% (inactive) | 70.7% (inactive) | 95.6% (inactive) | 111% (inactive) | 104% (inactive) | 93.6% (inactive) | 166% (inactive) | 25.7% (inactive) | 15.7% (inactive) |
| CC(C)(C)C(=O)c1c2c(c3ccc4c5ccccc5ccc4n13)C(=O)c1ccccc1C2=O | 104% (inactive) | 86.2% (inactive) | 99% (inactive) | 67.9% (inactive) | 118% (inactive) | 79.2% (inactive) | 85.4% (inactive) | 188% (inactive) | 99.7% (inactive) | 94.3% (inactive) |
| O=C1/C(=C/c2cnc(-c3ccccc3)s2)SC(=S)N1Cc1ccc2c(c1)OCO2 | 72.7% (inactive) | 79.3% (inactive) | 72.9% (inactive) | 86.5% (inactive) | 78.4% (inactive) | 42.1% (inactive) | 37.3% (inactive) | 45.2% (inactive) | 87.2% (inactive) | 99.2% (inactive) |
| CN1CCN(C(=O)Oc2cc3c(c4ccccc24)[C@H](CCl)CN3C(=O)c2cc3cc(OCCCN4CCC4)ccc3[nH]2)[C@@H]2CSSC[C@H]21 | -83.7% (active) | -50.6% (active) | -75.8% (active) | -0.968% (active) | 11.7% (inactive) | -22.8% (active) | 1.34% (active) | -18.7% (active) | -28% (active) | -9.2% (active) |
| CC(=O)Nc1cccc(-n2c(COc3ccc(I)cc3)nc3ccccc32)c1 | 82.8% (inactive) and 118% (inactive) | 86% (inactive) and 102% (inactive) | 95.7% (inactive) and 111% (inactive) | -67.3% (active) and 90% (inactive) | 102% (inactive) and 104% (inactive) | -78.2% (active) and 116% (inactive) | 56.7% (inactive) and 105% (inactive) | 114% (inactive) and 136% (inactive) | 90.4% (inactive) and 96.2% (inactive) | 83.6% (inactive) and 102% (inactive) |
| O=C(CSc1nc2ccccc2c(=O)[nH]1)NNC(=O)c1ccccc1Cl | 105% (inactive) | 109% (inactive) | 112% (inactive) | 91.2% (inactive) | 105% (inactive) | 112% (inactive) | 90.4% (inactive) | 100% (inactive) | 120% (inactive) | 111% (inactive) |
| N#CCc1nnc(NC(=O)c2ccc(-n3c(=O)[nH]c4ccccc4c3=O)cc2)s1 | 97.7% (inactive) | 94.8% (inactive) | 95.4% (inactive) | 66.7% (inactive) | 104% (inactive) | 92.1% (inactive) | 86.3% (inactive) | 96.2% (inactive) | 101% (inactive) | 103% (inactive) |
| Cc1[nH]nc2ccc3nc(-c4cn[nH]c4C(F)(F)F)c4c(c3c12)CCCC4 | -68.2% (active) | -40.5% (active) | -22.4% (active) | -30.5% (active) | -56.2% (active) | 1.85% (active) | -9.8% (active) | -61.1% (active) | -12.1% (active) | 2.2% (active) |
| O=C(c1ccc(Cl)cc1)C1[C@H](c2ccccc2Cl)[C@@H](c2ccccc2)NC12C(=O)Nc1ccc(Br)cc12 (stereo not given in full) | -89.9% (active) | -42.2% (active) | -83.9% (active) | -97.5% (active) | -2.31% (active) | -69.2% (active) | -47.6% (active) | -48% (active) | -13.5% (active) | -24.5% (active) |
| COc1cccc(-c2ccc(/C=N/NC(=O)c3[nH]c4ccc(Br)cc4c3-c3ccccc3)s2)c1 | -3.93% (active) | 17.9% (inactive) | 0.265% (active) | 19.9% (inactive) | 8.47% (active) | 7.04% (active) | 9.77% (active) | 63.2% (inactive) | 16% (inactive) | 6.82% (active) |
| COc1cc(CNC(=O)C[C@H](C)CCC=C(C)C)ccc1OCc1cn(-c2ccc(Cl)c(Cl)c2)nn1 | 93.7% (inactive) | 77.2% (inactive) | 38.2% (inactive) | 60.8% (inactive) | 90.7% (inactive) | 71.5% (inactive) | 64% (inactive) | 79.9% (inactive) | 84.5% (inactive) | 68.7% (inactive) |
| O=C(c1ccc(O)cc1)C1[C@H](c2ccc(Cl)cc2)[C@@H](c2ccccc2)NC12C(=O)Nc1ccc(Br)cc12 (stereo not given in full) | -76.1% (active) | -5.33% (active) | -92.6% (active) | -25.7% (active) | 1.72% (active) | 0.788% (active) | 3.93% (active) | -15.5% (active) | -11.1% (active) | -34.2% (active) |
| Cc1ccccc1Nc1nnc(-c2c[nH]c3ccccc23)o1 | -10.8% (active) | 20.1% (inactive) | 33.8% (inactive) | 33.8% (inactive) | 60.2% (inactive) | 39.5% (inactive) | 29.4% (inactive) | 101% (inactive) | 10.5% (inactive) | 9.88% (active) |
| C=CCSc1nnc(-c2c(C)nc3sccn23)o1 | 104% (inactive) | 76.4% (inactive) | 96.8% (inactive) | 71.8% (inactive) | 124% (inactive) | 88.5% (inactive) | 77.9% (inactive) | 96.9% (inactive) | 90.3% (inactive) | 116% (inactive) |
| COc1c2c(c(Br)c3c1C(CCc1ccccc1)N(C)CC3)OCO2 (stereo not given) | 68.6% (inactive) | 36.3% (inactive) | 35% (inactive) | 35.9% (inactive) | 70.9% (inactive) | 30.3% (inactive) | 36% (inactive) | 82% (inactive) | 30.1% (inactive) | 25.3% (inactive) |
| O=C1CCC(N2C(=O)c3cccc(NCCOCCOCCOCCC(=O)NCCCC(=O)NC(c4ccc5c(c4)OCO5)c4cc(Cl)c5cccnc5c4O)c3C2=O)C(=O)C1 (stereo not given) | -5.74% (active) | 38.1% (inactive) | 26.9% (inactive) | 64.5% (inactive) | 95.2% (inactive) | 89.3% (inactive) | 69.8% (inactive) | 104% (inactive) | -4.69% (active) | 8.18% (active) |
| COc1ccccc1NC(=O)N/N=C/c1c[nH]c2ccccc12 | -24.9% (active) | 12.3% (inactive) | 23.2% (inactive) | 39.1% (inactive) | 33.2% (inactive) | 25.8% (inactive) | 42% (inactive) | 60.6% (inactive) | 17.4% (inactive) | 7.13% (active) |
| COC(=O)c1c(C(=O)OC)c2ccc3c4ccccc4ccc3n2c1C(=O)OC | 108% (inactive) | 97% (inactive) | 95.6% (inactive) | 87.8% (inactive) | 103% (inactive) | 109% (inactive) | 107% (inactive) | 129% (inactive) | 101% (inactive) | 114% (inactive) |
| c1n[nH]cc1-c1nc2ccc3[nH]ncc3c2c2c1CC1(CC2)COC1 | 18.3% (inactive) | 78.6% (inactive) | 38.9% (inactive) | 95.7% (inactive) | 49.2% (inactive) | 54.6% (inactive) | 12.3% (inactive) | 38.6% (inactive) | 30.3% (inactive) | 32.8% (inactive) |
| COC(=O)c1cc(C(=O)CBr)n2c1ccc1c3ccccc3ccc12 | 113% (inactive) | 60.1% (inactive) | 51.1% (inactive) | 24.3% (inactive) | 84.3% (inactive) | 17.4% (inactive) | 54% (inactive) | 101% (inactive) | 14% (inactive) | 6.44% (active) |
| Cc1ccc(C(=O)C[n+]2cccc3c4ccccc4ccc32)cc1 | 36.5% (inactive) | 28.9% (inactive) | 14.7% (inactive) | 29.7% (inactive) | 41.3% (inactive) | 50.6% (inactive) | 53.2% (inactive) | 75.2% (inactive) | 28.1% (inactive) | 14.4% (inactive) |
| COc1ccc(-c2nc3ccc(-c4nnc(SCc5ccccc5)o4)cc3[nH]2)cc1OC | 66.4% (inactive) | 58.1% (inactive) | -2.42% (active) | -8.65% (active) | 23% (inactive) | -45.4% (active) | 16.2% (inactive) | 117% (inactive) | 76.4% (inactive) | 78.8% (inactive) |
